Measurements reported in PubChem BioAssay AID1159580 (chemical genetic matrix, 2015).
Screen size: about 5,500 compounds; about 2,000 (36%) were called active. Roughly 18% stayed inconclusive and do not appear here. Rule as the data show it: active = normalized growth mostly below about 0.91 (no sharp cut-off); inconclusive = no clear call, values can overlap the other calls; inactive = mostly above about 0.92. The list shows a part of the results.

Assay: chemical genetic growth profiling, strain panel (AID 1159580);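 also: tested at 20 µM; growth read once vehicle control cultures reached saturation at 30 °C; 1 = growth at the plate median or of vehicle wells; lower values mean less growth of the strain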
Settings: growth OD

Measured: normalized growth

CCOP(=S)(OCC)SCSP(=S)(OCC)OCC
active: S. cerevisiae deletion strains, locus YDR162C, strain NBP2, hits give low values 0.806
inactive: S. cerevisiae deletion strains, locus YAL013W, strain DEP1, hits give low values 0.993 | S. cerevisiae deletion strains, locus YBR021W, strain FUR4, hits give low values 1 | S. cerevisiae deletion strains, locus YBR229C, strain ROT2, hits give low values 0.961 | S. cerevisiae deletion strains, locus YCL029C, strain bik1, hits give low values 0.978 | S. cerevisiae deletion strains, locus YDL035C, strain GPR1, hits give low values 0.956 | S. cerevisiae deletion strains, locus YDL074C, strain BRE1, hits give low values 0.89 | S. cerevisiae deletion strains, locus YDL101C, strain DUN1, hits give low values 0.97 | S. cerevisiae deletion strains, locus YDL134C, strain PPH21, hits give low values 0.986 | S. cerevisiae deletion strains, locus YDL185W, strain tfp1, hits give low values 0.957 | S. cerevisiae deletion strains, locus YDL192W, strain arf1, hits give low values 0.979 | S. cerevisiae deletion strains, locus YDR101C, strain arx1, hits give low values 0.989 | S. cerevisiae deletion strains, locus YDR150W, strain NUM1, hits give low values 0.984 | S. cerevisiae deletion strains, locus YDR318W, strain mcm21, hits give low values 0.981 | S. cerevisiae deletion strains, locus YDR388W, hits give low values 0.994 | S. cerevisiae deletion strains, locus YDR502C, strain sam2, hits give low values 0.99 | S. cerevisiae deletion strains, locus YEL061C, strain CIN8, hits give low values 0.995 | S. cerevisiae deletion strains, locus YER110C, hits give low values 0.987 | S. cerevisiae deletion strains, locus YER155C, strain BEM2, hits give low values 1.01 | S. cerevisiae deletion strains, locus YER167W, strain BCK2, hits give low values 0.972 | S. cerevisiae deletion strains, locus YGL078C, strain dbp3, hits give low values 0.984 | S. cerevisiae deletion strains, locus YGL086W, strain mad1, hits give low values 1 | S. cerevisiae deletion strains, locus YGL248W, strain PDE1, hits give low values 0.946 | S. cerevisiae deletion strains, locus YGR078C, strain PAC10, hits give low values 0.969 | S. cerevisiae deletion strains, locus YGR135W, strain pre9, hits give low values 0.981 | S. cerevisiae deletion strains, locus YGR229C, strain SMI1, hits give low values 0.908 | S. cerevisiae deletion strains, locus YGR252W, strain gcn5, hits give low values 0.954 | S. cerevisiae deletion strains, locus YHR030C, strain SLT2, hits give low values 1.01 | S. cerevisiae deletion strains, locus YHR079C, strain IRE1 (second series), hits give low values 0.989 | S. cerevisiae deletion strains, locus YHR094C, strain hxt1, hits give low values 0.999 | S. cerevisiae deletion strains, locus YHR129C, strain ARP1, hits give low values 0.969 | S. cerevisiae deletion strains, locus YHR200W, strain rpn10, hits give low values 0.995 | S. cerevisiae deletion strains, locus YIL066C, strain RNR3, hits give low values 0.94 | S. cerevisiae deletion strains, locus YIL073C, strain SPO22, hits give low values 0.907 | S. cerevisiae deletion strains, locus YIL125W, strain kgd1, hits give low values 0.981 | S. cerevisiae deletion strains, locus YIR030C, strain dcg1, hits give low values 0.984 | S. cerevisiae deletion strains, locus YJL095W, strain BCK1, hits give low values 0.964 | S. cerevisiae deletion strains, locus YJL134W, strain LCB3, hits give low values 0.988 | S. cerevisiae deletion strains, locus YJL168C, strain set2, hits give low values 0.984 | S. cerevisiae deletion strains, locus YJL187C, strain SWE1 (second series), hits give low values 0.984 | S. cerevisiae deletion strains, locus YJR043C, strain POL32, hits give low values 0.984 | S. cerevisiae deletion strains, locus YJR075W, strain HOC1, hits give low values 0.928 | S. cerevisiae deletion strains, locus YKL009W, strain mrt4, hits give low values 0.946 | S. cerevisiae deletion strains, locus YKL068W, hits give low values 0.993 | S. cerevisiae deletion strains, locus YKL085W, strain MDH1 (second series), hits give low values 0.984 | S. cerevisiae deletion strains, locus YKL085W, strain MDH1, hits give low values 0.984 | S. cerevisiae deletion strains, locus YKL190W, strain CNB1, hits give low values 1 | S. cerevisiae deletion strains, locus YKR001C, strain vps1, hits give low values 0.978 | S. cerevisiae deletion strains, locus YLR039C, strain RIC1, hits give low values 0.868 | S. cerevisiae deletion strains, locus YLR058C, strain SHM2, hits give low values 0.982 | S. cerevisiae deletion strains, locus YLR102C, strain apc9, hits give low values 0.983 | S. cerevisiae deletion strains, locus YLR262C, strain YPT6, hits give low values 0.829 | S. cerevisiae deletion strains, locus YLR268W, strain sec22, hits give low values 0.981 | S. cerevisiae deletion strains, locus YLR330W, strain CHS5, hits give low values 0.992 | S. cerevisiae deletion strains, locus YLR342W, strain FKS1 (second series), hits give low values 0.996 | S. cerevisiae deletion strains, locus YLR371W, strain rom2, hits give low values 0.985 | S. cerevisiae deletion strains, locus YLR418C, strain cdc73, hits give low values 0.932 | S. cerevisiae deletion strains, locus YML016C, strain PPZ1, hits give low values 0.988 | S. cerevisiae deletion strains, locus YML032C, strain rad52, hits give low values 0.989 | S. cerevisiae deletion strains, locus YML124C, strain tub3, hits give low values 0.996 | S. cerevisiae deletion strains, locus YMR078C, strain ctf18, hits give low values 0.997 | S. cerevisiae deletion strains, locus YMR223W, strain ubp8, hits give low values 0.98 | S. cerevisiae deletion strains, locus YMR263W, strain SAP30, hits give low values 0.981 | S. cerevisiae deletion strains, locus YMR307W, strain GAS1, hits give low values 0.954 | S. cerevisiae deletion strains, locus YNL067W, strain RPL9B, hits give low values 0.971 | S. cerevisiae deletion strains, locus YNL128W, strain TEP1, hits give low values 0.918 | S. cerevisiae deletion strains, locus YNL153C, strain GIM3, hits give low values 0.987 | S. cerevisiae deletion strains, locus YNL233W, strain BNI4, hits give low values 0.982 | S. cerevisiae deletion strains, locus YNL250W, strain rad50, hits give low values 0.982 | S. cerevisiae deletion strains, locus YNL271C, strain bni1, hits give low values 0.991 | S. cerevisiae deletion strains, locus YNL298W, strain CLA4, hits give low values 0.979 | S. cerevisiae deletion strains, locus YNL307C, strain MCK1, hits give low values 0.987 | S. cerevisiae deletion strains, locus YNL322C, strain KRE1, hits give low values 0.981 | S. cerevisiae deletion strains, locus YNR052C, strain pop2, hits give low values 0.986 | S. cerevisiae deletion strains, locus YOL006C, strain TOP1, hits give low values 0.788 | S. cerevisiae deletion strains, locus YOL012C, strain htz1 1.08 | S. cerevisiae deletion strains, locus YOL147C, strain pex11, hits give low values 1.01 | S. cerevisiae deletion strains, locus YOR061W, strain CKA2, hits give low values 0.964 | S. cerevisiae deletion strains, locus YOR069W, strain VPS5, hits give low values 0.995 | S. cerevisiae deletion strains, locus YOR136W, strain idh2, hits give low values 0.988 | S. cerevisiae deletion strains, locus YOR144C, strain elg1, hits give low values 0.989 | S. cerevisiae deletion strains, locus YOR184W, strain ser1, hits give low values 0.968 | S. cerevisiae deletion strains, locus YOR316C, strain cot1, hits give low values 0.969 | S. cerevisiae deletion strains, locus YPL055C, strain LGE1, hits give low values 0.914 | S. cerevisiae deletion strains, locus YPL241C, strain CIN2, hits give low values 0.989 | S. cerevisiae deletion strains, locus YPR119W, strain clb2, hits give low values 0.993 | S. cerevisiae deletion strains, locus YPR141C, strain kar3, hits give low values 0.949 | S. cerevisiae deletion strains, locus YPR163C, strain tif3, hits give low values 0.994 | S. cerevisiae deletion strains, locus YPR167C, strain met16, hits give low values 0.979 | S. cerevisiae deletion strains, strain wtn01, hits give low values 0.981 | S. cerevisiae strains, strain wild type, hits give low values 0.982
